# Data published in the supplement of paper PMC8728848.
# Many of the other results were omitted from the sample, so the strongest signals are more common in it than they were.
# B1: Gal 3 (Homo sapiens), P17931 (protein)
# chain: MADNFSLHDALSGSGNPNPQGWPGAWGNQPAGAGGYPGASYPGAYPGQAPPGAYPGQAPPGAYHGAPGAYPGAPAPGVYPGPPSGPGAYPSSGQPSAPGAYPATGPYGAPAGPLIVPYNLPLPGGVVPRMLITILGTVKPNANILDFQRGNDVAFHFNPRFNENNRRVIVCNTLLDNNWGREERQSVFPFESGKPFKIQVLVEPDHFKVAVNDAHLLQYNHRVKKLNEISKLGISGDIDLTSASYTMI
# Experiments:
# Test in all cases: glycan array binding signal (z-score within array); higher = stronger binding
# Conditions in all cases: glycan notation: IUPAC condensed, linker removed; mutation: K176L
# [1] = biological target: Fuc(a1-2)Gal(b1-4)GlcNAc(b1-3)Gal(b1-4)GlcNAc
# In short: (§1)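 Columns mapping to the same glycan were averaged after glycan names were converted to IUPAC-condensed notation. The data come from 3228 arrays in the Consortium for Functional Glycomics database, limited to those with an available protein sequence. Binding is reported as a within-array Z-score averaged across arrays of one protein sequence and across linkers.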
# [2] = biological target: Fuc(a1-2)Gal(b1-4)GlcNAc(b1-3)Gal(b1-4)GlcNAc(b1-3)Gal(b1-4)GlcNAc
# In short: as §1
# [3] = biological target: Fuc(a1-2)[Gal(a1-3)]Gal(b1-3)GlcNAc(b1-2)Man(a1-3)[Fuc(a1-2)[Gal(a1-3)]Gal(b1-3)GlcNAc(b1-2)Man(a1-6)]Man(b1-4)GlcNAc(b1-4)GlcNAc
# In short: as §1
# [4] = biological target: Fuc(a1-2)[Gal(a1-3)]Gal(b1-4)GlcNAc(b1-2)Man(a1-3)[Fuc(a1-2)[Gal(a1-3)]Gal(b1-4)GlcNAc(b1-2)Man(a1-6)]Man(b1-4)GlcNAc(b1-4)GlcNAc
# In short: as §1
# [5] = biological target: Fuc(a1-2)[GalNAc(a1-3)]Gal(b1-4)GlcNAc
# In short: as §1
# [6] = biological target: Fuc(a1-2)[GalNAc(a1-3)]Gal(b1-4)GlcNAc(b1-3)Gal(b1-4)GlcNAc(b1-3)Gal(b1-4)GlcNAc
# In short: as §1
# [7] = biological target: Fuc(a1-3)[Gal(b1-4)]GlcNAc
# In short: as §1
# [8] = biological target: Fuc(a1-3)[GalNAc(b1-4)]GlcNAc
# In short: as §1
# [9] = biological target: Gal(a1-4)Gal(b1-3)GlcNAc(b1-2)Man(a1-3)[Gal(a1-4)Gal(b1-3)GlcNAc(b1-2)Man(a1-6)]Man(b1-4)GlcNAc(b1-4)GlcNAc
# In short: as §1
# Gal(a1-4)Gal(b1-4)Glc = biological target: Gal(a1-4)Gal(b1-4)Glc
# In short: as §1
# Gal(b1-3)GalNAc = biological target: Gal(b1-3)GalNAc
# In short: as §1
# [10] = biological target: Gal(b1-3)GalNAc(b1-3)Gal(a1-4)Gal(b1-4)Glc
# In short: as §1
# [11] = biological target: Gal(b1-3)GlcNAc(b1-3)Gal(b1-4)GlcNAc(b1-6)[Gal(b1-3)GlcNAc(b1-3)]Gal(b1-4)Glc
# In short: as §1
# [12] = biological target: Gal(b1-3)[Fuc(a1-4)]GlcNAc(b1-3)Gal(b1-4)[Fuc(a1-3)]GlcNAc
# In short: as §1
# [13] = biological target: Gal(b1-3)[GlcNAc(b1-6)]GalNAc
# In short: as §1
# [14] = biological target: Gal(b1-4)GalNAc(b1-3)[Fuc(a1-2)]Gal(b1-4)GlcNAc
# In short: as §1
# [15] = biological target: Gal(b1-4)GlcNAc(b1-2)Man(a1-6)[Man(a1-3)]Man(b1-4)GlcNAc(b1-4)GlcNAc
# In short: as §1
# [16] = biological target: Gal(b1-4)GlcNAc(b1-3)Gal(b1-4)Glc
# In short: as §1
# [17] = biological target: Gal(b1-4)GlcNAc(b1-3)Gal(b1-4)GlcNAc(b1-3)Gal(b1-4)GlcNAc
# In short: as §1
# [18] = biological target: Gal(b1-4)GlcNAc(b1-3)[Gal(b1-4)GlcNAc(b1-6)]GalNAc
# In short: as §1
# [19] = biological target: Gal(b1-4)GlcNAc(b1-6)[Gal(b1-3)]GalNAc
# In short: as §1
# Gal3S6S(b1-4)GlcNAc6S = biological target: Gal3S6S(b1-4)GlcNAc6S
# In short: as §1
# Gal6S(b1-4)Glc = biological target: Gal6S(b1-4)Glc
# In short: as §1
# GalNAc(a1-3)GalNAc = biological target: GalNAc(a1-3)GalNAc
# In short: as §1
# [20] = biological target: GlcNAc(a1-4)Gal(b1-3)GlcNAc
# In short: as §1
# [21] = biological target: GlcNAc(a1-4)Gal(b1-4)GlcNAc(b1-3)Gal(b1-4)GlcNAc(b1-3)Gal(b1-4)GlcNAc
# In short: as §1
# GlcNAc(b1-3)Gal(b1-4)Glc = biological target: GlcNAc(b1-3)Gal(b1-4)Glc
# In short: as §1
# [22] = biological target: Kdn(a2-3)Gal(b1-4)[Fuc(a1-3)]GlcNAc
# In short: as §1
# Man(a1-2)Man(a1-3)Man = biological target: Man(a1-2)Man(a1-3)Man
# In short: as §1
# [23] = biological target: Man(a1-2)Man(a1-6)[Man(a1-3)]Man(a1-6)[Man(a1-2)Man(a1-2)Man(a1-3)]Man(b1-4)GlcNAc(b1-4)GlcNAc
# In short: as §1
# [24] = biological target: Neu5Ac(a2-3)Gal(b1-3)GalNAc
# In short: as §1
# [25] = biological target: Neu5Ac(a2-3)Gal(b1-3)GlcNAc(b1-3)Gal(b1-4)GlcNAc
# In short: as §1
# [26] = biological target: Neu5Ac(a2-6)Gal(b1-4)GlcNAc(b1-2)Man(a1-3)[Gal(b1-4)GlcNAc(b1-2)Man(a1-6)]Man(b1-4)GlcNAc(b1-4)GlcNAc
# In short: as §1
# [27] = biological target: Neu5Gc(a2-3)Gal(b1-3)[Fuc(a1-4)]GlcNAc
# In short: as §1
binder,measurement,setting,value
B1,glycan array binding signal (z-score),[1],5.06
same,glycan array binding signal (z-score),[2],5.51
same,glycan array binding signal (z-score),[3],5.21
same,glycan array binding signal (z-score),[4],7.87
same,glycan array binding signal (z-score),[5],0.393
same,glycan array binding signal (z-score),[6],5.28
same,glycan array binding signal (z-score),[7],-0.265
same,glycan array binding signal (z-score),[8],-0.262
same,glycan array binding signal (z-score),[9],-0.258
same,glycan array binding signal (z-score),Gal(a1-4)Gal(b1-4)Glc,-0.267
same,glycan array binding signal (z-score),Gal(b1-3)GalNAc,-0.269
same,glycan array binding signal (z-score),[10],-0.262
same,glycan array binding signal (z-score),[11],0.682
same,glycan array binding signal (z-score),[12],-0.273
same,glycan array binding signal (z-score),[13],-0.27
same,glycan array binding signal (z-score),[14],-0.267
same,glycan array binding signal (z-score),[15],-0.271
same,glycan array binding signal (z-score),[16],1.53
same,glycan array binding signal (z-score),[17],5.22
same,glycan array binding signal (z-score),[18],-0.256
same,glycan array binding signal (z-score),[19],-0.268
same,glycan array binding signal (z-score),Gal3S6S(b1-4)GlcNAc6S,-0.261
same,glycan array binding signal (z-score),Gal6S(b1-4)Glc,-0.27
same,glycan array binding signal (z-score),GalNAc(a1-3)GalNAc,-0.27
same,glycan array binding signal (z-score),[20],-0.259
same,glycan array binding signal (z-score),[21],5.87
same,glycan array binding signal (z-score),GlcNAc(b1-3)Gal(b1-4)Glc,-0.271
same,glycan array binding signal (z-score),[22],-0.27
same,glycan array binding signal (z-score),Man(a1-2)Man(a1-3)Man,-0.268
same,glycan array binding signal (z-score),[23],-0.263
same,glycan array binding signal (z-score),[24],-0.269
same,glycan array binding signal (z-score),[25],0.372
same,glycan array binding signal (z-score),[26],-0.267
same,glycan array binding signal (z-score),[27],-0.272
